Screening data (PubChem)
Compounds with a hit are over-represented: about 11% of the library has one in this group of screens.
VACV mCherry inh: inhibitors of vaccinia virus infection (mCherry reporter signal). Vaccinia virus mCherry reporter infection, fluorescence. Potency, µM (series often up to 36.5 µM), without a hit: at the highest dose activity change, negative = inhibition, usual class: inhibitors. hit rate 0.63% among 310,000; calls by dose curve; tested in A549 cells; note: % is set by controls: 0 for no effect and ±100 for the full control effect; nearly all actives have a fitted effect of over 35% in size
Pf growth 96h: P. falciparum growth inhibition at 96 hours. P. falciparum luciferase reporter growth, 96 h. hit rate 6.9% among 320,000. Potency, µM (highest dose often 28.7 µM), inactives show at the highest dose activity change, negative = inhibition, actives largely listed as inhibitors. AID 504834; note: % is set by controls: 0 for no effect and ±100 for the full control effect
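P. falciparum expressing integrated firefly luciferase, in erythrocytes at 2% hematocrit, 0.05% parasitemia, incubated with compounds 96 h at 37 C, 5% CO2. Growth inhibition read as loss of luminescence; two-generation exposure targets delayed-death apicoplast inhibitors.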
NS1 function inh: blocks influenza NS1 protein function; hit rate 0.4% among 270,000; Potency, µM (top dose mostly 46.1 µM), for inactives: top-dose activity, positive = more growth; AID 2326; calls by dose curve; note: actives are rising curves; nearly all actives have a fitted effect of over 50% in size
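Growth recovery, yeast-based: influenza A NS1 expressed in S. cerevisiae causes slow growth, and suppressors are detected by OD600. The parent strain without NS1 is used as positive control.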
Pf growth 48h: P. falciparum growth inhibition at 48 hours (one generation). P. falciparum luciferase growth in erythrocytes, 48 h. Potency, µM (highest dose often 28.7 µM), for the others: at the highest dose activity change, negative = inhibition, most hits filed as inhibitors. hit rate 5.9% among 310,000. AID 504832; note: % is set by controls: 0 for no effect and ±100 for the full control effect
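In quantitative HTS format, infected erythrocytes bearing luciferase-reporter parasites were treated for a single generation at 37 C. Luminescence after adding detection reagent served as the growth measure.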
Vaccinia Venus: vaccinia inhibition (Venus reporter) | Vaccinia virus Venus reporter expression, fluorescence | Potency, µM (top dose mostly 36.5 µM), for the others: top-dose activity change, negative = inhibition, usual class: inhibitors | hit rate 0.46% among 330,000 | AID 720580; calls by dose curve; tested in A549 cells; note: % is set by controls: 0 for no effect and ±100 for the full control effect; nearly all actives have a fitted effect of over 30% in size
HCV inh: blocks hepatitis C virus; Huh7.5.1 HCVcc-Cre infection, luciferase reporter, 44 h; Potency, µM (top dose mostly 41.8 µM), for the others: at the highest dose activity change, negative = inhibition, usual class: inhibitors; hit rate 3.4% among 340,000; AID 651820; note: % is set by controls: 0 for no effect and ±100 for the full control effect
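Cells seeded at 1,000/well and cultured 4 h, then compounds added followed by HCVcc-Cre virus (~0.5 moi). After 44 h further culture, luciferase substrate was added, plates held 15 min at room temperature, and luminescence read for 15 sec.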
* marks the source's active call; other numbers are inactive results; i = inactive; ? = inconclusive; · = no result shown; ! = not confirmed by another sample; [ ] = dose if it differs, or a comment. Unless noted, calls come from the whole dose curve; as a rule, active = well fitted inhibition curve with a large enough effect; inconclusive = small, poorly fitted or top-dose-only effect, or another doubt; inactive = no such curve, though single readings can be large or run the other way. Potency is the fitted concentration of half-maximal effect.

SMILES | VACV mCherry inh | Pf growth 96h | NS1 function inh | Pf growth 48h | Vaccinia Venus | HCV inh
CCCCn1c(N)c(N(CC(C)C)C(=O)COC(=O)c2ccccc2NCCO)c(=O)[nH]c1=O | i | 0.2% | · | ? | 2.9% | 16.7%
C=Cn1cc[n+](CC(=O)c2cc(C(C)(C)C)c(O)c(C(C)(C)C)c2)c1 | · | 2.08µM* | -7.4% | 6.57µM* | · | ?
COc1ccc(N2C(=O)CCC(C(=O)O)C2c2ccc(F)cc2)cc1 (stereo not given) | -8.5% | 2.62µM* | 10.2% | 4.1% | -1.6% | -12.6%
CCCCNC(=O)/C(=C\c1ccc([N+](=O)[O-])o1)NC(=O)c1ccccc1 | ? | -18.7% | · | ? | ? | ?
CCOC(=O)c1nc(Nc2ccccc2)c2ccccc2n1 | · | -35.1% | -1.6% | · | · | ?
COc1cc(C(=O)NC(=S)Nc2ccc3c(c2)C(=O)N(C)C3=O)cc(OC)c1OC | -10.0% | 5.8% | 15.0% | 47.1% | -0.8% | 10µM*
O=C(Nc1ccc(Cl)cc1)OCc1ccccn1 | · | 207.6% | -11.3% | 195.2% | · | -11.2%
CCN(CC)S(=O)(=O)c1cccc(C(=O)N/N=C(\C)c2ccc(O)cc2O)c1 | ? | ? | · | 0.0% | ? | 8.91µM*
CCn1cc(C(=O)NCCC(C)C)c(=O)c2cc(F)c(N3CCN(C(=O)c4ccco4)CC3)cc21 | · | 2.33µM* | 19.6% | ? | · | -15.7%
COc1ccc(Cn2nnc(C(=O)Nc3ccc4c(c3)OCCO4)c2N)cc1Br | · | 11.7µM* | 11.4% | -17.5% | · | 3.5%
COc1ccc(F)c(CN(C)CC2CCCN(CCc3ccc(F)cc3)C2)c1 (stereo not given) | -8.4% | ? | 9.2% | ? | -18.6% | ?
CCc1cc2c(cc(C(=O)O)n2C)s1 | · | · | -184.0% | · | -1.6% | -11.0%
Cc1ccccc1NCC(=O)N/N=C\C=C\c1cccc([N+](=O)[O-])c1 | · | 17.2% | -4.3% | 35.2% | · | -1.7%
Nc1ccc(-n2nnnc2CN2CCOCC2)cc1 | -12.1% | ? | 6.0% | 19.0% | 5.2% | 31.4%
CCN1CCN(c2ccc(S(=O)(=O)N3CCCCC3)cc2NC(=O)c2sccc2C)CC1 | -1.1% | ? | · | ? | -13.0% | -23.3%
CCSc1nc2c(c(=O)[nH]1)C(c1cccnc1)C(C(=O)OC)=C(C)N2 (stereo not given) | · | 124.5% | 4.3% | -9.4% | 2.9% | 3.7%
CCCCCCN1C=CC(=C/C=C(\C#N)C(=O)OCC)C=C1 | -17.1% | 13.1µM* | 10.7% | 10.4µM* | 28.9% | ?
Cc1cccc(-c2nc3c(c(SCC(=O)N4CCOCC4)n2)COC(C)(C)C3)c1 | · | 11.7µM* | 2.0% | ? | · | -23.9%
CN(Cc1ccc(F)cc1)Cc1nc(-c2ccccc2)no1 | -10.4% | 10.4µM* | -5.7% | -3.1% | -8.1% | 2.6%
Cc1ccc(S(=O)(=O)/N=C(/c2ccc(F)cc2)N(C)C)cc1 | -1.4% | 19.6% | -0.5% | -13.5%[0.00184 µM] | -21.8% | 12.9%
CC#C[C@]1(O)CC[C@H]2[C@@H]3CCC4=CC(=O)CCC4=C3[C@@H](c3ccc(N(C)C)cc3)C[C@@]21C | -5.6% | 6.75µM* | -39.3% | 13.5µM* | -14.1% | 35.5µM*!
CCCOc1ccccc1OCC(=O)Nc1ccc(S(=O)(=O)N2CCCC2)cc1 | -10.6% | ? | · | -16.5% | -0.5% | 10µM*
O=C(CN1CCCCCC1)NC(c1ccccc1)c1ccccc1 | -23.3% | ? | -4.0% | ? | -17.6% | 29.3%
COc1ccccc1NC(C)=O | -13.5% | 72.2% | -0.4% | 8.2% | -15.1% | 7.3%
Cc1ccc(S(=O)(=O)N2CC3CCCC2C3)cc1 (stereo not given) | i | -33.1% | -0.7% | 1.65µM* | -2.3% | 12.8%
SMILES | VACV mCherry inh | Pf growth 96h | NS1 function inh | Pf growth 48h | Vaccinia Venus | HCV inh
Cc1oc(C(=O)O)cc1COc1cccc2ccccc12 | · | 2.33µM* | -53.0% | 5.2% | · | 4.3%
COc1ccccc1NS(=O)(=O)c1cc(C(=O)NCC(c2ccco2)N(C)C)ccc1C (stereo not given) | -7.3% | ? | · | -18.8% | -13.4% | -24.5%
CC(C)C1C(=O)CC(c2ccccc2)NC1c1ccccc1 (stereo not given) | · | 1.17µM* | 8.3% | -28.4% | · | 5.1%
Clc1ccc(-c2nc3ccc(Br)cn3c2Cc2ccccc2)cc1 | 6.2% | · | · | · | -2.9% | ·
CC12CCC3C(CC=C4CC(O)CCC43C)C1C/C(=C\c1cccc(F)c1)C2=O (stereo not given) | i | 11.7µM* | 1.2% | ? | 0.7% | 6.0%
CCCN(CC(=O)Nc1ccccc1C)C(=O)c1cnc(C)cn1 | -10.1% | · | · | · | -2.3% | 24.2%
Cc1cc(N2CCN(C)CC2)ccc1NC(=O)c1cccc(S(=O)(=O)N2CCc3ccccc3C2)c1 | -19.0% | 10.4µM* | -0.3% | ? | ? | ?
COc1ccc(-c2ccnc3nc(/N=C/N(C)C)nn23)cc1 | i | ? | · | 245.5% | -6.8% | 1.9%
Cc1ccc(C(=O)c2cc(Br)ccc2N)cc1 | · | 1.65µM* | · | 35.2% | · | 2.6%
COC(=O)c1[nH]c2cccc(OC)c2c1NC(=O)CN1CCN(c2cccc(OC)c2)C(C)C1 (stereo not given) | · | -14.1% | -29.4% | ? | -27.6% | -10.3%
CN1CCC[C@@H]1CCNC(=O)c1c(-c2ccc3c(c2)OCO3)noc1-c1ccsc1 | i | · | · | · | ? | 1.4%
CCCCn1c(N)c(N(CCOC)C(=O)c2sc3cc(F)ccc3c2Cl)c(=O)[nH]c1=O | i | 1.9% | · | ? | -6.4% | ?
Cc1cc(=O)oc(C)c1C(=O)Nc1ccc2ncccc2c1 | · | · | 2.9% | 9.28µM* | · | 4.3%
Cc1sc(N)nc1-c1cccc([N+](=O)[O-])c1 | -3.0% | · | · | · | -13.8% | ·
COc1ccc(-c2cc(C(=O)Nc3cc(OC)cc(C(=O)Nc4cccc(C(F)(F)F)c4)c3)[nH]n2)cc1 | -6.7% | 1.31µM* | 4.8% | 1.85µM* | ? | -6.8%
COc1cccc(-c2nn(C)c3sc(C(=O)NCc4ccco4)cc23)c1 | -14.3% | 3.8% | -7.0% | 7.38µM* | ? | 7.08µM*
CCCS(=O)(=O)N1CCC(C(=O)NCCCOC)CC1 | · | 58.6% | 5.6% | 13.8% | -1.8% | 20.4%
Cc1ccc(-c2nc(CN3CCCCC3c3cccc(F)c3)c(C)o2)o1 (stereo not given) | 0.8% | -13.0% | 0.5% | ? | 4.3% | -12.4%
Cc1cc(C)c(C#N)c(SCC(=O)NC(C)(C)C)n1 | i | 7.38µM* | -5.6% | · | -0.6% | -11.5%
COCCn1c(SCC(=O)Nc2ccc(S(N)(=O)=O)cc2)nc2ccccc21 | -20.0%[1.46 µM] | · | 1.0% | 12.2% | -13.4% | 2.3%
